Results as given in PubChem BioAssay.
Active and inactive are the calls of the source.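 How the source made its calls: active means inhibition at or above 50% relative to wild type and mutant plate controls; inactive means inhibition below 50%.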

assay: loss of swimming-algae plug formation – whole organism, Chlamydomonas reinhardtii, WT vs cilia-less mutant, absorbance, 96-well, primary screen (AID 463189); details: Chlamydomonas reinhardtii gravitaxis, OD600 absorbance, 2 days; at 10 µM; active compounds read high;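 further: 0% = wild type cc124 cells in DMSO and 100% = ciliumless bld1 mutant cells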

Compound	inhibition
C[C@H](Cc1ccc(O)c(O)c1)[C@@H](C)Cc1ccc(O)c(O)c1	-6.71% (inactive)
COc1ccc(C(=O)NCc2cccnc2)cc1C(=O)NCc1cccnc1	6.89% (inactive)
NC(=O)C(=O)O	0.681% (inactive)
COc1c2c(nc3ccccc13)OC(C(C)(O)CO)C2 (stereo not given)	6.88% (inactive)
C[C@](N)(Cc1ccc(O)c(O)c1)C(=O)O	5.26% (inactive)
C[C@H]1c2cccc(O)c2C(O)=C2C(=O)[C@]3(O)C(O)=C(C(N)=O)C(=O)[C@@H](N(C)C)[C@@H]3[C@@H](O)[C@@H]21	64.7% (active)
OC[C@H]1O[C@@H](n2cnc3c(NC4CCCCC4)ncnc32)[C@H](O)[C@@H]1O	4.21% (inactive)
O=C(O)C1=CCNCC1	0.676% (inactive)
CC1CCN(CC[C@H]2CCCN2S(=O)(=O)c2cccc(O)c2)CC1	-12.1% (inactive)
OC[C@H]1O[C@@H](n2cnc3c(NCCc4ccccc4)ncnc32)C(O)[C@H]1O (stereo not given in full)	-17% (inactive)
NCCCCCCCCCCN	2.72% (inactive)
Cc1nc(N=Nc2cc(S(=O)(=O)O)c3cc([N+](=O)[O-])cc(S(=O)(=O)O)c3c2)c(COP(=O)(O)O)c(C=O)c1O	0.765% (inactive)
COc1ccc2c(c1)c(CC(=O)O)c(C)n2Cc1ccc(Cl)cc1	-1.76% (inactive)
CC(COc1ccc(/C=C/c2ccccc2)cc1)[N+](C)(C)C (stereo not given)	52% (active)
O=C(O)CCCCCC[C@H]1C(=O)NC(=O)N1CC[C@@H](O)C1CCCCC1	-0.469% (inactive)
CC(C)=CCC/C(C)=C/CC/C(C)=C/CSc1ccccc1C(=O)O	-8.73% (inactive)
O=[N+]([O-])c1ccc(CSc2ncnc3c2ncn3[C@@H]2O[C@H](CO)[C@H](O)C2O)cc1 (stereo not given in full)	-2.08% (inactive)
N#Cc1cc2nc(O)c(O)nc2cc1[N+](=O)[O-]	1.78% (inactive)
CNC(=O)[C@H]1O[C@@H](n2cnc3c(NCc4cccc(I)c4)ncnc32)C(O)[C@H]1O (stereo not given in full)	1.77% (inactive)
CCNC(=O)[C@H]1O[C@@H](n2cnc3c(N)nc(NCCc4ccc(CCC(=O)O)cc4)nc32)C(O)[C@H]1O (stereo not given in full)	3.28% (inactive)

Compound	inhibition
O=C1NC(=O)C(c2ccccc2[N+](=O)[O-])=C1Nc1ccc(O)c(Cl)c1	1.1% (inactive)
CC(CCc1ccc(O)cc1)NCCc1ccc(O)c(O)c1 (stereo not given)	-1.59% (inactive)
CN(C)c1cc2c(Nc3ccc4c(cnn4Cc4ccccc4)c3)ncnc2cn1	2.93% (inactive)
CCCC(CCC)C(=O)O	2.56% (inactive)
CN(C)S(=O)(=O)c1ccc2c(c1)/C(=C/c1cc3c([nH]1)CCCC3)C(=O)N2	4.39% (inactive)
Cc1cn[nH]c1	7.85% (inactive)
CC(=O)[C@@]1(O)CC[C@H]2[C@@H]3CCC4=CC(=O)CC[C@]4(C)[C@H]3CC[C@@]21C	-1.04% (inactive)
CNCCC(Oc1ccccc1C)c1ccccc1 (stereo not given)	10.9% (inactive)
Cn1cnc([N+](=O)[O-])c1Sc1ncnc2nc[nH]c12	-2.23% (inactive)
NCCCCC(=O)O	9.64% (inactive)
NCCNS(=O)(=O)c1cccc2cnccc12	-4.46% (inactive)
CC[C@@H]1Cc2cc(O)ccc2C2=C1c1ccc(O)cc1C[C@H]2CC	0.094% (inactive)
Oc1ccc(-c2nc(-c3ccc(F)cc3)c(-c3ccncc3)[nH]2)cc1	7.36% (inactive)
O=C1CCC(N2C(=O)c3ccccc3C2=O)C(=O)N1 (stereo not given)	10.8% (inactive)
COc1ccccc1NC(=O)Nc1nc(-c2cccnc2)nc2ccccc12	-0.831% (inactive)
CC(C)NCC(O)c1cc(O)cc(O)c1 (stereo not given)	11.3% (inactive)
O=c1[nH]c(=O)n([C@H]2C[C@H](O)[C@@H](CO)O2)cc1/C=C/Br	6.74% (inactive)
Cc1cn([C@H]2C[C@@H](N=[N+]=[N-])[C@@H](CO)O2)c(=O)[nH]c1=O	-6.23% (inactive)
CC(C)C[C@H](NC(=O)[C@H](O)[C@H](N)Cc1ccccc1)C(=O)O	-10.7% (inactive)
CC(CN(C)C)CN1c2ccccc2CCc2ccccc21 (stereo not given)	1.33% (inactive)
